From PubChem BioAssay AID624453 (National Center for Advancing Translational Sciences (NCATS), 2012)
Active and inactive are the calls of the source. The call rests on the fitted dose curve; in most records, active means well fitted curve in the direction sought with a large enough effect; inactive means no such curve, though single readings can be large or run the other way.

Biological target: D(2) dopamine receptor (Homo sapiens) (UniProt P14416)
Experiment: HTS Assay for Allosteric Antagonists of the Human D2 Dopamine Receptor: Hit Validation in primary assay
Conditions: HEK293 TREx D2, calcium flux, dopamine EC80 antagonism; series mostly up to 41.8 µM; activity change, negative = inhibition: at the top concentration
Source text: Dopamine receptors (DARs) are involved in the etiology and/or therapy of a number of neuropsychiatric and endocrine disorders. For instance, all receptor-based antiparkinsonian drugs work via stimulating the D2 DAR subtype whereas all FDA-approved antipsychotic agents are antagonists of this receptor. […] There are three different types of allosteric modulators that we are seeking, two of which will stimulate or augment receptor signaling, allosteric agonists and potentiators, while the third, allosteric antagonists, will attenuate receptor signaling. The present primary screening assay measures compound antagonism after an EC80 addition of dopamine by tracking calcium flux in a […], inducible Hek293 Trex D2 cell line. NIH Chemical Genomics Center [NCGC] NIH Molecular Libraries Probe Centers Network [MLPCN] MLPCN Grant: NS064831 Assay Submitter (PI): David Sibley
Freshly passaged cells are plated in 1536 well black, clear bottom plates at a density of 4000 cells/well in 3 ul of complete media containing 1x tetracycline inducer. After an overnight incubation at 30 C in 5% CO2, cells are loaded with 2 ul of the no wash Calcium Assay Kit (ABD Bioquest) and incubated at room temperature for 30 to 90 minutes before it's read.

Chain of D(2) dopamine receptor (Homo sapiens) (P14416 whole entry, looked up): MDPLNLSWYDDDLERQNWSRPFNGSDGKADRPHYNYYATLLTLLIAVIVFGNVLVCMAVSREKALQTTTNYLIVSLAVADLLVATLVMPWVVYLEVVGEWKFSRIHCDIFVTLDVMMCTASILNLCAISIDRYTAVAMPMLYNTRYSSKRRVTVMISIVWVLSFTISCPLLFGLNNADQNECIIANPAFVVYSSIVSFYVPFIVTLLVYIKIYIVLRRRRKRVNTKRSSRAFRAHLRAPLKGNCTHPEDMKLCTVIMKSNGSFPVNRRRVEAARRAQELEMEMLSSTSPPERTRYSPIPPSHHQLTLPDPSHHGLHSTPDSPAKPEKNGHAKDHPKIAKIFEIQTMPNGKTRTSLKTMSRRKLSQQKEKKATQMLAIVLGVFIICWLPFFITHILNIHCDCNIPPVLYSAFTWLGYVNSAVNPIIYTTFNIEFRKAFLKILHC

SMILES	activity change, negative = inhibition
CCN1C[C@@]2(C)CC[C@@H](OC)[C@@]34C2C(O)[C@@]2(OCO[C@]25CC(OC)C2C[C@@]3(O)C5C2O)C14 (stereo not given in full)	16.4% (inactive)
CC(N)C(O)c1ccc(O)c(O)c1 (stereo not given)	97.2% (inactive)
NNCc1ccccc1	20.8% (inactive)
CN1C2CC(OC(=O)C(CO)c3ccccc3)CC1C(O)C2 (stereo not given)	2.83% (inactive)
CC1C(=O)OC2O[C@]3(C)CC[C@H]4C(C)CCC1[C@]24OO3 (stereo not given in full)	21.1% (inactive)
